The source of these data is PubChem BioAssay (NCI).

About 83,000 compounds went through this panel and 20% of them were active in at least one assay; those are over-represented in the sample as a whole.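 Step 1: grow cells in 96-well plates. Step 2: add test compound at a single concentration. Step 3: incubate 48 h. Step 4: record percent growth.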 Unmarked numbers belong to inactive results. The source made the active and inactive calls. Rule for the calls: active = growth percent below 10; inactive = the rest.

For the first test, the system named is DU-145 prostate. Nature of the test: NCI-60 one-dose screen, 48 h (100 = growth as untreated, 0 = no growth, -100 = all killed). As to conditions: 10 µM unless noted.
On to `C=C(C)[C@@H]1CC[C@]2(CNCCO)CC[C@]3(C)[C@H](CC[C@@H]4[C@@]5(C)CCC(N)[C@@](C)(CO)[C@@H]5CC[C@]43C)[C@@H]12` (stereo partly drawn), for which the growth is 10.3%.
Still for that read-out and setting: the value for `O=S(=O)(NCCNc1cc(-c2c(-c3cccc(O)c3)nc3sccn23)ccn1)c1ccc(Cl)cc1` was 67.8%; that for `CC(C)(C)Nc1c(-c2c3ccccc3cc3ccccc23)nc2ccccn12` was 92.7%; that for `CN(C)CCOC(=O)Nc1ccc(Cl)cc1` was 110%.
As for `CCOc1ccc(-c2nc3ccc(-c4nc5ccc(N6CCN(C)CC6)cc5[nH]4)cc3[nH]2)cc1OCC`, the growth is 11.1%.
Take `N[C@H]1CCC[C@@H]1NCCCCN1C(=O)c2cccc3cccc(c23)C1=O`: the growth was 43.4%.
In the case of `COc1ccc(/C=C(\C#N)n2nnc3cc(F)c(F)cc32)c(OC)c1OC`, the growth is 24.5%.
`COc1cc2ccccc2cc1C(=O)NC(=S)Nc1ccc(-c2nc3ccccc3[nH]2)cc1`: the growth is 56.1%.
Take `Cc1ccc(/C=C(\C#N)n2nnc3cc(Cl)c(Cl)cc32)cc1`: the growth is 3.78% (active).
On to `CC(C)(O)c1cccc(F)c1`, for which the growth was 107%.
On the same count and under the same terms, the result for `O=C1Nc2ccc(Cl)cc2/C1=N/N=C/c1c[nH]c2ccccc12` reads 64.2%.
On the same count and under the same terms, the result for `N#Cc1c(-c2ccccc2)nc(SCC2CO2)nc1N1CCOCC1` (stereo not drawn) reads 87.5%.
Take `COc1cc2c(cc1OC)-c1ccc3cc4c(cc3c1N(CCCN(C)C)C2)OCO4`: the growth is 38.9%.
Turning to `C=C1C(=O)O[C@H]2[C@H]1CC/C(Cn1cc(CNCCc3c[nH]c4ccc(Cl)cc34)nn1)=C\CC[C@@]1(C)O[C@@H]21`, the growth was 83.6%.
For `C#CC[C@H](N)C(=O)O`, the growth was 104% [20 µM].
Regarding `O=C(Oc1ccc([N+](=O)[O-])cc1)c1ccc(CBr)cc1`, the growth is 107%.
The same measure, in the same setting: the value for `OC(CBr)c1ccnc2ccccc12` (stereo not drawn) was 109%; that for `CCCNCC(=O)Nc1ccc(C(=O)OC(C)(C)CC)cc1` was 101%; that for `CC(=O)c1cc2c(o1)C(=O)c1ccccc1C2=O` was -97.8% (active).
On the same count and under the same terms, the result for `CS(=O)(=O)c1ccc(-c2[nH]c3ccc(F)cc3c2/C=N/NC(N)=S)cc1` reads 22.1%; that for `CC(C)c1ccc(C(=O)OC(=O)c2ccc(C(C)C)cc2)cc1`, 119%.
In the case of `N=C(N)c1ccc(-c2ccc(-c3ccc(Cl)c(Cl)c3)o2)nc1`, the growth is -18.5% (active).
With `N#C/C=C(\c1ccc([N+](=O)[O-])cc1)n1nnc2cc(Cl)c(Cl)cc21`, the growth is -21.2% (active).
In the case of `CS(=O)(=O)c1ccc(-c2nc3cc(Cl)ccc3n2CC(=O)NO)cc1`, the growth is 101%.
Take `CC(=O)Nc1cccc(C2=CC(c3ccc(C)cc3)n3ncnc3N2)c1` (stereo not drawn): the growth was 102%.
For the compound `CCn1c(Sc2nnc(NC(=O)CCN3CCCC3)s2)nc2c1c(=O)n(C)c(=O)n2C`, the growth was 104%.
Regarding `N#Cc1c(NC(=O)c2cccc(C(F)(F)F)c2)sc2c1CCC(=O)C2`, the growth was 24%.
In the case of `CC(C)(C)c1ccc(C(=O)Nc2sc3c(c2C(N)=O)CCC(=O)C3)cc1`, the growth is 24.7%.
On the same count and under the same terms, the result for `CCOC(=O)c1c(C)nc2c(c1N)/C(=C/c1cc(OC)c(OC)c(OC)c1)C(=O)N2c1ccc(OC)cc1` reads 16.3%.
Take `Nc1nc(Nc2ccc(Cl)cc2)nn1S(=O)(=O)c1ccc(-c2ccc(F)cc2)cc1`: the growth is 88.7%.
For the compound `CCNCCNc1cc(-c2ccc(C(F)(F)F)cc2)c(C#N)c2nc3cc(Cl)c(Cl)cc3n12`, the growth was -93% (active).
With `C=CCN1C(=O)[C@]2(SC1=S)[C@H](c1cccc(Cl)c1)CN(C)[C@]21C(=O)NC2C=CC(Cl)=C[C@H]21` (stereo partly drawn), the growth is 48.8%.
For the compound `O=C(/C=C/C12c3ccccc3C(c3ccccc31)C1C(=O)N(c3ccccc3)C(=O)C12)c1ccccc1` (stereo not drawn), the growth is 5.98% (active).
`O=S(=O)(Nc1ccsc1-c1nc(-c2ccccc2)no1)c1cc(Cl)cc(Cl)c1`: the growth was 101%.
With `CNC1(C#N)CCN(Cc2ccccc2)CC1`, the growth is 113%.
Take `COc1cc2cc(Oc3ccc(NC(=O)Nc4cc(C(F)(F)F)cc(C(F)(F)F)c4)cc3)c(C)nc2cc1OCCN1CCCCC1`: the growth is -95% (active).
For the compound `CC(C)n1nc(C#Cc2cccc3cc(-c4cccc(C(F)(F)F)c4)ncc23)c2c(N)ncnc21`, the growth was 89.4%.
`N[C@@H]1CCC[C@H]1NCCCCN1C(=O)c2cccc3cccc(c23)C1=O`: the growth was 59.8%.
Regarding `CCN(CC)CCOC(=O)N1c2ccccc2Sc2ccccc21`, the growth was 99.9%.

The test system of a further test is K-562 leukemia. The test is described as above. As to conditions: 10 µM unless noted.
On to `C=C(C)[C@@H]1CC[C@]2(CNCCO)CC[C@]3(C)[C@H](CC[C@@H]4[C@@]5(C)CCC(N)[C@@](C)(CO)[C@@H]5CC[C@]43C)[C@@H]12` (stereo partly drawn), for which the growth is -63.2% (active).
Regarding `O=S(=O)(NCCNc1cc(-c2c(-c3cccc(O)c3)nc3sccn23)ccn1)c1ccc(Cl)cc1`, the growth was 42.5%.
As for `CC(C)(C)Nc1c(-c2c3ccccc3cc3ccccc23)nc2ccccn12`, the growth was 42%.
Turning to `CN(C)CCOC(=O)Nc1ccc(Cl)cc1`, the growth was 90.5%.
For `CCOc1ccc(-c2nc3ccc(-c4nc5ccc(N6CCN(C)CC6)cc5[nH]4)cc3[nH]2)cc1OCC`, the growth was 12.8%.
As for `N[C@H]1CCC[C@@H]1NCCCCN1C(=O)c2cccc3cccc(c23)C1=O`, the growth is 65.9%.
For the compound `COc1ccc(/C=C(\C#N)n2nnc3cc(F)c(F)cc32)c(OC)c1OC`, the growth was 23%.
In the case of `COc1cc2ccccc2cc1C(=O)NC(=S)Nc1ccc(-c2nc3ccccc3[nH]2)cc1`, the growth was 75.6%.
Still for that read-out and setting: the result for `Cc1ccc(/C=C(\C#N)n2nnc3cc(Cl)c(Cl)cc32)cc1` reads 6.41% (active).
With `CC(C)(O)c1cccc(F)c1`, the growth is 105%.
Regarding `O=C1Nc2ccc(Cl)cc2/C1=N/N=C/c1c[nH]c2ccccc12`, the growth was 88.4%.
Take `N#Cc1c(-c2ccccc2)nc(SCC2CO2)nc1N1CCOCC1` (stereo not drawn): the growth was 97.4%.
Still for that read-out and setting: the value for `COc1cc2c(cc1OC)-c1ccc3cc4c(cc3c1N(CCCN(C)C)C2)OCO4` was 20.6%; that for `C=C1C(=O)O[C@H]2[C@H]1CC/C(Cn1cc(CNCCc3c[nH]c4ccc(Cl)cc34)nn1)=C\CC[C@@]1(C)O[C@@H]21` was 2.7% (active).
On to `C#CC[C@H](N)C(=O)O`, for which the growth was 96.8% [20 µM].
Consider `O=C(Oc1ccc([N+](=O)[O-])cc1)c1ccc(CBr)cc1`, for which the growth was 86.7%.
`OC(CBr)c1ccnc2ccccc12` (stereo not drawn): the growth was 92%.
Same read-out and setting: the result for `CCCNCC(=O)Nc1ccc(C(=O)OC(C)(C)CC)cc1` reads 101%; that for `CC(=O)c1cc2c(o1)C(=O)c1ccccc1C2=O`, -24.9% (active); that for `CS(=O)(=O)c1ccc(-c2[nH]c3ccc(F)cc3c2/C=N/NC(N)=S)cc1`, 6.76% (active).
Same read-out and setting: the value for `CC(C)c1ccc(C(=O)OC(=O)c2ccc(C(C)C)cc2)cc1` was 74.7%.
For `N=C(N)c1ccc(-c2ccc(-c3ccc(Cl)c(Cl)c3)o2)nc1`, the growth was -1.03% (active).
Take `N#C/C=C(\c1ccc([N+](=O)[O-])cc1)n1nnc2cc(Cl)c(Cl)cc21`: the growth was 13.9%.
For the compound `CS(=O)(=O)c1ccc(-c2nc3cc(Cl)ccc3n2CC(=O)NO)cc1`, the growth is 95.7%.
Same read-out and setting: the value for `CC(=O)Nc1cccc(C2=CC(c3ccc(C)cc3)n3ncnc3N2)c1` (stereo not drawn) was 86.2%; that for `CCn1c(Sc2nnc(NC(=O)CCN3CCCC3)s2)nc2c1c(=O)n(C)c(=O)n2C` was 102%.
The same measure, in the same setting: the result for `N#Cc1c(NC(=O)c2cccc(C(F)(F)F)c2)sc2c1CCC(=O)C2` reads 6.88% (active).
Still for that read-out and setting: the value for `CC(C)(C)c1ccc(C(=O)Nc2sc3c(c2C(N)=O)CCC(=O)C3)cc1` was 4.82% (active).
For `CCOC(=O)c1c(C)nc2c(c1N)/C(=C/c1cc(OC)c(OC)c(OC)c1)C(=O)N2c1ccc(OC)cc1`, the growth is 23.4%.
As to `Nc1nc(Nc2ccc(Cl)cc2)nn1S(=O)(=O)c1ccc(-c2ccc(F)cc2)cc1`, the growth is 83.5%.
With `CCNCCNc1cc(-c2ccc(C(F)(F)F)cc2)c(C#N)c2nc3cc(Cl)c(Cl)cc3n12`, the growth is -63.7% (active).
As for `C=CCN1C(=O)[C@]2(SC1=S)[C@H](c1cccc(Cl)c1)CN(C)[C@]21C(=O)NC2C=CC(Cl)=C[C@H]21` (stereo partly drawn), the growth is 22.9%.
On to `O=C(/C=C/C12c3ccccc3C(c3ccccc31)C1C(=O)N(c3ccccc3)C(=O)C12)c1ccccc1` (stereo not drawn), for which the growth was 14.5%.
Consider `O=S(=O)(Nc1ccsc1-c1nc(-c2ccccc2)no1)c1cc(Cl)cc(Cl)c1`, for which the growth was 105%.
`CNC1(C#N)CCN(Cc2ccccc2)CC1`: the growth was 104%.
`COc1cc2cc(Oc3ccc(NC(=O)Nc4cc(C(F)(F)F)cc(C(F)(F)F)c4)cc3)c(C)nc2cc1OCCN1CCCCC1`: the growth was -49.3% (active).
The same measure, in the same setting: the result for `CC(C)n1nc(C#Cc2cccc3cc(-c4cccc(C(F)(F)F)c4)ncc23)c2c(N)ncnc21` reads 2.23% (active); that for `N[C@@H]1CCC[C@H]1NCCCCN1C(=O)c2cccc3cccc(c23)C1=O`, 60.4%.
Take `CCN(CC)CCOC(=O)N1c2ccccc2Sc2ccccc21`: the growth was 90.7%.
